Screens (PubChem)
GLA inh pH 4.5: blocks human alpha-galactosidase A at pH 4.5 | purified enzyme, 4-MU-alpha-Gal fluorescence, pH 4.5 | activity change, negative = inhibition, % at 105 µM | 230,000 tested, under 10 active
ALDH1A1 inh: blocks purified human ALDH1A1 activity; P00352; Purified ALDH1A1, NADH fluorescence, propionaldehyde substrate; Potency, µM (doses to about 75.3 µM), hits mostly inhibitors; hit rate 7.3% among 220,000; AID 1030; active means well fitted inhibition curve with a large enough effect, not every such curve was filed as active; inconclusive means small, poorly fitted or top-dose-only effect, or another doubt; inactive means no such curve, though single readings can be large or run the other way
Target sequence (P00352 whole entry, looked up): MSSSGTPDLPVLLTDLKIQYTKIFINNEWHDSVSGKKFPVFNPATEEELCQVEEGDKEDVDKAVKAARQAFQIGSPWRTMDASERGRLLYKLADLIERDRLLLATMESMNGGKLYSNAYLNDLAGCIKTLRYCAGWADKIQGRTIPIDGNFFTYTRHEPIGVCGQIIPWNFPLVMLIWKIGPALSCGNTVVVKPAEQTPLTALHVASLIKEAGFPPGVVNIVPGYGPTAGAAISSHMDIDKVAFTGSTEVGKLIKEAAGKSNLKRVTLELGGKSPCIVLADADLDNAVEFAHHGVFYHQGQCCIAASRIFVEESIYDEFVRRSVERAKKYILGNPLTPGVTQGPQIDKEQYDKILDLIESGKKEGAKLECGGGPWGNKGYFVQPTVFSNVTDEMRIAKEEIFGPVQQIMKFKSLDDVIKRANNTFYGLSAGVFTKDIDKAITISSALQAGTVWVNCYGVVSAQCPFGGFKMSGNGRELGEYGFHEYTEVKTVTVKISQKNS
GLA spleen mod: alpha-galactosidase A (human) modulation; P06280; human spleen homogenate, 4MU-alpha-Gal fluorescence, 40 min; Potency, µM (titrated, usually from 80 µM), actives largely listed as inhibitors; hit rate 0.008% among 240,000
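Spleen homogenate 1 ug + cpd (titration) + 4-MU-alpha-D-galactopyranoside 1 mM; 37C 40 min; 50 mM citrate/phosphate pH 5.0, 0.01% Tween-20; stop pH 10; fluorescence 365/440; AC50 via Hill.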
PNC inhibitor: inhibitors of perinucleolar compartment assembly; PC3M PTB-GFP, PNC prevalence imaging, 16 h; active compounds read low; activity change (PNC), negative = inhibition, % at 10 µM; hit rate 3.1% among 140,000;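 active means readout at or below -70, meaning at least 70% loss of cells showing the perinucleolar compartment, a nuclear body marking cancer cells; inconclusive means readout between -30 and a set limit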
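Read-out is percentage of cells bearing a perinucleolar compartment, from automated 20x imaging of fixed, Hoechst-stained PC3M PTB-GFP cells. Cells were seeded 4 h, then exposed 16 h to compound (23 nl of library stock) in duplicate plates.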
ALOX12 inhib: blocks human 12-lipoxygenase activity. Potency, µM (top dose mostly 57.1 µM), usual class: inhibitors. purified 12-hLO, xylenol orange hydroperoxide absorbance. AID 1452. P18054. hit rate 0.12% among 150,000; further: nearly all actives have a fitted effect of over 55% in size
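Xylenol orange chromogenic assay: hydroperoxide from 12hLO oxidises Fe(II), giving red-shifted Fe(III)-XO absorbance. Conditions: 150 nM enzyme, 40 uM arachidonic acid, 25 mM Hepes pH 7.0, 0.01% Triton X-100, 30 min, room temperature.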
HPGD block: HPGD (human) dehydrogenase inhibition; P15428; purified HPGD, NADH fluorescence kinetic, PGE2 substrate; Potency, µM, usual class: inhibitors; hit rate 4.3% among 150,000; AID 894; active means well fitted inhibition curve with a large enough effect, not every such curve was filed as active; inconclusive means small, poorly fitted or top-dose-only effect, or another doubt; inactive means no such curve, though single readings can be large or run the other way
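NADH formation kinetics: reaction with 30 uM PGE2 and 1 mM NAD+ (final), 20 nM enzyme, Tris-HCl pH 8 with Tween 20, after 15 min compound preincubation at room temperature. Fluorescence change, last versus first of five reads.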
Numbers stand for hits; - = inactive; ? = inconclusive; . = no result given; [ ] = remark or other dose. Most compounds without a hit are left out; they make up all but 10% or so of the library. Unless noted, the call rests on the fitted dose curve; in most records, active means well fitted curve in the direction sought with a large enough effect; inconclusive means small, poorly fitted or top-dose-only effect, or another doubt; inactive means no such curve, though single readings can be large; an effect the other way counts as inactive or inconclusive.

SMILES	GLA inh pH 4.5	ALDH1A1 inh	GLA spleen mod	PNC inhibitor	ALOX12 inhib	HPGD block
CCOC(=O)c1c(C)c(C(=O)N2CCN(C(=O)c3ccco3)CC2)c(C)n1C	-	13µM	-	-	-	-
Cc1ccccc1-c1cncnc1NCc1cccs1	.	?	-	.	.	.
CCCc1cc(C(N)=O)c(NC(=O)C2CCCO2)s1 (stereo not drawn)	-	14µM	-	-	-	?
CO[C@@H]1/C=C\O[C@]2(C)Oc3c(C)c(O)c4c(O)c(c(CN5CCN(C)CC5)c(O)c4c3C2=O)NC(=O)/C(C)=C\C=C[C@@H](C)[C@@H](O)[C@H](C)[C@@H](O)[C@H](C)[C@H](OC(C)=O)[C@@H]1C	.	.	.	.	-[11.4 µM]	.
CCCN[C@@H](C)C(=O)Nc1c(C)csc1C(=O)OC	-	-	-	.	-	-
O=C(NCc1ccco1)c1ccc(CNc2c(N3CCCCC3)c(=O)c2=O)cc1	-	-	-	-	-	14µM
O=S(=O)(NC1CCN(Cc2ccccc2)CC1)c1ccc2ccccc2c1	?	22µM	-	.	.	.
CC1=C(C(=O)c2ccccc2)C(c2ccc(OC(F)F)cc2)NC(=S)N1 (stereo not drawn)	-	1.12µM	-	.	.	.
N#Cc1ccc(CN2CC3(CCN(C(=O)c4cccc(F)c4)CC3)C2)cc1	.	?	?	.	-	-
COc1cc(C)c(C(C)C)cc1S(=O)(=O)N1CCN(C)CC1	-	14.1µM	-	-	-	-
O=C(CSc1nc2sc3c(c2c(=O)n1-c1ccccc1)CCCC3)NCc1ccco1	-	?	-	-	-	-
O=C(/C=C/c1ccc(Cl)cc1Cl)NCCSCc1ccccc1	-	-	-	?	-	14µM
O=C(O)C1CC=CCC1C(=O)Nc1ccc(N2CCN(Cc3ccccc3)CC2)cc1 (stereo not drawn)	-	?	-	-	-	-
CCOc1ccc2nc(SCC(=O)Nc3nonc3C)[nH]c2c1	-	-	-	.	.	.
CC(=O)C[C@H](c1ccc([N+](=O)[O-])cc1)c1c(O)c2ccccc2oc1=O	-	-	-	.	-	-
Cn1cccc1CC(=O)N/N=C/C=C/c1ccco1	-	-	-	?	-	16µM
COC(=O)[C@@H](NC(=O)O[C@H]1C(=O)c2cc(OC)ccc2O[C@@H]1c1ccc(OC)c(Br)c1)C(C)C	-	?	-	.	.	-
O=C(NCCO)c1ccc2c(c1)S(=O)(=O)c1ccccc1C2=O	-	?	-	-	-	?
O=C(Nc1cccc(S(=O)(=O)N2CCOCC2)c1)c1cc2c(s1)CCC2	-	3.2µM	-	?	-	-
O=C(CN1CCN(Cc2ccccc2)CC1)c1ccc(Br)cc1	-	2.5µM	-	-	-	-
CCOc1ccccc1NC(=O)Nc1cc(S(=O)(=O)N(C)C)ccc1C	-	-	-	.	.	.
CCOC(=O)C1=C(C)Nc2ccccc2N=C1NC(=O)C(CC)c1ccccc1 (stereo not drawn)	-	-	-	-	-	-
O=C(O)c1ccccc1N/C=C\[N+](=O)[O-]	-	?	-	.	.	.
CCN(CC)CCCCn1c(-c2ccccc2)nc2c(NC3CCCCC3)nc(C)nc21	-	?	-	.	-	?
COc1ccc(C(=S)N2CCCCCC2)cc1	-	?	-	?	-	15.8µM
SMILES	GLA inh pH 4.5	ALDH1A1 inh	GLA spleen mod	PNC inhibitor	ALOX12 inhib	HPGD block
COC(=O)c1sccc1NS(=O)(=O)c1ccc(OC)cc1	-	-	-	-	-	20µM
COc1ccc(N2CCC(CNC(=S)Nc3cccc(C)c3)C2)cc1 (stereo not drawn)	-	25µM	-	-	-	-
N#CC1=C(N)NC(SCc2ccc(Br)cc2)=C(C#N)C12CCCCC2	-	?	-	-	-	-
COc1ccc(-c2cc(C(F)(F)F)n3nc(C(=O)NCc4ccco4)cc3n2)cc1	-	?	-	-114	-	?
O=C(O)c1c2c(nc3ccc(S(=O)(=O)N4CCC(C(=O)NC5CCCC5)CC4)cc13)CCCCC2	-	?	-	-	-	-
Cc1cc(C(=O)O)cc(S(=O)(=O)N2CCOCC2)c1C	-	-	-	-87	-	-
Cc1ccc(S(=O)(=O)Nc2ccc(NC(=O)/C=C/C(=O)O)cc2)cc1	-	35µM	-	.	.	.
Cc1cc(C(F)F)n2nc(C(=O)Nc3sc4c(c3C(N)=O)CCC4)nc2n1	-	15.8µM	-	-	-	-
c1ccc(Cc2nn3c(C4COc5ccccc5O4)nnc3s2)cc1 (stereo not drawn)	-	2µM	-	?	-	8.9µM
CCOC(=O)C(=O)Nc1sc(C(=O)N(CC)CC)c(C)c1C#N	-	-	-	.	.	.
COc1ccc(OC)c(NC(=O)CSCC(=O)O)c1	-	20µM	-	-	-	-
O=C1C=C(c2ccccc2)C[C@H](c2cccs2)[C@H]1n1cnc([N+](=O)[O-])c1	-	?	-	-	-	-
O=C(CN1CCCC1)Nc1ccc(Oc2ccc(NC(=O)CN3CCCC3)cc2)cc1	-	-	-	-	-	25.1µM
O=C(O)CCC(=O)c1cccc2ccccc12	-	-	-	-	-	-
O=C(O)CCCn1cc(NC(=O)c2ccc(Br)o2)cn1	-	?	-	.	.	.
O=C1c2sc3nc4c(c(=O)n3c2C(=O)N1c1ccccc1)CCC4	-	?	-	?	-	.
O=C(COC(=O)C1CC2C=CC1C2)Nc1cccc(S(=O)(=O)N2CCCCC2)c1 (stereo not drawn)	-	?	-	-	-	-
O=C(COc1ccc([N+](=O)[O-])cc1)N/N=C/c1cc([N+](=O)[O-])ccc1N1CCOCC1	-	3.5µM	-	-	-	-
O=C(C(Cl)Cl)N1CCN(Cc2ccccc2)CC1	-	1.8µM	-	-	-	-
O=C(COc1ccccc1)NCCSCc1ccc(Cl)cc1	-	-	-	-	-	-
CCc1ccc(C(=O)c2cnc3ccc(OC)cc3c2N2CCN(CC)CC2)cc1	-	18µM	-	.	.	.
COC(=O)NNS(=O)(=O)c1ccc(C)cc1	-	-	-	-99	-	-
Cc1onc(-c2ccccc2)c1C(=O)Nc1nnc(N2CCCCCC2)s1	-	?	-	-108.4	-	-
Cc1ccc(C2CN=NC23CCc2ccccc2C3=O)cc1 (stereo not drawn)	-	?	-	-	-	32µM
COC(=O)c1[nH]c(C)c(/C(O)=C2\C(=O)C(=O)N(CCCN3CCOCC3)C2c2ccccn2)c1C (stereo not drawn)	-	10µM	-	-	-	?
CCc1ccc(-c2csc(NC(=O)COC(=O)CCc3nc4ccccc4s3)n2)cc1	-	-	-	-	-	-
CN(C)/C=N/c1cnc(C(=O)c2ccc(Cl)cc2)n1C	-	-	-	-	-	16µM
CCOC(=O)C1=C(N)OC2=C(C(=O)CC(C)(C)C2)C1c1ccc(C)s1 (stereo not drawn)	-	13µM	-	.	.	.
N#CCC(=N)N1CCN(c2ccc(Cl)cc2)CC1	-	-	-	-	-	-
COc1ccc(S(=O)(=O)/N=C2/NC(=O)/C(=C/c3ccco3)S2)cc1	-	22µM	-	-	-	?
